A selection: hits, their analogues and other compounds. The true share with any hit is near 2.9%.
S1P4 antagonist = antagonists of human S1P4 receptor; 0.26% of 220,000 active; inhibition, % at 4.98 µM; S1P4-expressing cells, antagonist mode, reporter read-out; in the data active = inhibition above about 29%;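 note: 0% = wells stimulated with agonist and 100% = vehicle wells without agonist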
HSF1 activator = increases HSF-1 driven luciferase reporter signal; NIH3T3-HGL HSF-1 luciferase reporter, MG132, 8 h; 100% = twice DMSO control signal; activation, % at 9 µM; 1.7% of 300,000 active;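 active = mean replicate activation of at least 50% with a set share of replicates each reaching 50%; inconclusive = only one of those two conditions met; inactive = mean below 50% and too few replicates reaching it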;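 note: 0% = median of the neutral control wells and 100% = twice that signal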
Hsp70 activator = transcriptional activators of Hsp70; HeLa Hsp70 promoter luciferase reporter, luminescence; scaled: vehicle 0, proteasome-inhibitor control 100%; activation, % at 10 µM; 0.04% of 200,000 active; AID 1203;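 active = activation above the mean across all tested compounds plus 3 SD, cutoff set per campaign, cut at about 5.5% in these data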;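 note: 100% = MG132 at 30 µM as the positive control and 0% = DMSO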
S1P4 agonist = agonists of human S1P4 receptor; O95977; S1P4-expressing cell line, agonist reporter assay; activation, % at 4.98 µM; 0.35% of 220,000 active; in the data active = activation above about 11%;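 note: 0% = DMSO vehicle and 100% = reference agonist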
S1P3 antag = S1P3 (human) receptor antagonism; Q99500; CHO S1P3 NFAT-BLA reporter, FRET fluorescence, antagonist mode; inhibition, % at 4.98 µM; 0.27% of 170,000 active;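 active = inhibition above the plate cutoff, the mean inhibition of test wells on that plate plus 3 SD, cut at about 28% in these data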;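 note: cells challenged with S1P at its EC80 of 0.8 µM; blue over green emission ratio from cleaved BLA substrate after 4 h stimulation; 0% = S1P-stimulated wells and 100% = unstimulated DMSO-only wells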
Target sequence (Q99500 whole entry, looked up): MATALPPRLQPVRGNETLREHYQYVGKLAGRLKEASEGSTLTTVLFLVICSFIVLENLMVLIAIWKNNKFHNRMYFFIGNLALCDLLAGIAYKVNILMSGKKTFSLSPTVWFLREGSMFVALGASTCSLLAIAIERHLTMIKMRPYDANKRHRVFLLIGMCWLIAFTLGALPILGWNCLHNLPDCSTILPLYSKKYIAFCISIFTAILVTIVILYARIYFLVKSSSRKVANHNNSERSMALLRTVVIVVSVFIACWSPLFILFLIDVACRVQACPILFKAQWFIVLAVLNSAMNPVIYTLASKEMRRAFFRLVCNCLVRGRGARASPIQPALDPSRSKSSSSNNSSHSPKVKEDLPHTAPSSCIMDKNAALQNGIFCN
HSF1 inh = HSF1 inhibition | NIH3T3-HGL HSE-luciferase, MG132-induced, luminescence 8 h; stronger effect = lower value | activity change, negative = inhibition, % at 7.5 µM (by protocol) | 0.77% of 300,000 active | AID 2098;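 active = more than half of replicate wells show activity change below -50%, luminescence cut by over half; inconclusive = some wells, but at most half, below -50%; inactive = no replicate well below -50%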;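 note: luciferase reports HSF-1 transcriptional activity via heat shock element; 0% = median of DMSO wells and -100% = zero luminescence signal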
* marks the source's active call; other numbers are inactive results; ? = inconclusive; · = not tested or not shown.

SMILES	S1P4 antagonist	HSF1 activator	Hsp70 activator	S1P4 agonist	S1P3 antag	HSF1 inh
O=C(Nc1cccc(-c2ccc(N3CCCCC3)nn2)c1)c1ccco1	·	24	·	·	·	17
Cc1ccc2oc(-c3cccc(N)c3)nc2c1	9	70*	0	-2	11	29
CCOC(=O)Cn1c(S(=O)(=O)Cc2ccc(F)cc2)nc(-c2ccccc2)c1-c1ccccc1	-19	89*	0	2	·	40
CC[n+]1c(/C=C2\C=C(C)CC(C)(C)C2)sc2ccccc21	5	85*	-1	2	·	67
Cc1ccc2nc(Cl)c(C#N)cc2c1	-11	1	2	1	-4	6
CN(C)c1ccc(NC(=O)Nc2csc3ccccc23)cc1	-5	-48	·	0	1	-39
COC(=O)c1ccccc1NC(=O)CN(c1cc(OC)ccc1OC)S(C)(=O)=O	6	2	0	-2	·	3
Cc1csc(NC(=O)c2nc3nc(C)cc(C)n3n2)n1	-14	61*	0	3	-16	18
CCN(CCCNC(=O)CCCN1C(=O)COc2ccc(C)cc21)c1cccc(C)c1	7	101*	0	1	-1	68
CSc1ccccc1-c1nnc(-c2ccc(Cl)cc2Cl)o1	-28	54*	0	-2	·	38
COc1ccccc1CNC(=O)C(C)NS(=O)(=O)c1ccc(Br)cc1 (stereo unspecified)	-17	-80	0	1	·	-73*
CCOc1ncccc1C(=O)NCCc1ccc(S(N)(=O)=O)cc1	·	-5	·	·	·	-7
O=C(COC(=O)C1CCC1)Nc1ccc(Oc2ccccc2)cc1	8	52*	-1	2	·	15
O/C(=C\Sc1nnc(Cc2ccccc2)o1)c1ccc(Br)cc1	-15	-3	0	1	81*	-6
CC(C)NC(=O)CCc1nnc(Cc2cccc(C(F)(F)F)c2)o1	10	31	0	-1	-11	8
O=C(OCCN1C(=O)c2ccccc2C1=O)c1ccccc1	-108	·	0	1	3	·
CC(=O)C1=C(C)NC2(O)c3ccccc3C(=O)C12O (stereo unspecified)	-17	62*	0	-1	-7	17
CN(CC(=O)O)Cc1nc2ccccc2[nH]1	15	·	0	1	·	·
O=C(Nc1ccc2c(c1)CCC2)c1ccc(F)cc1	0	42	0	-1	-7	35
Cc1nn(C)c(C(=O)N/N=C/c2ccc(C(F)(F)F)cc2)c1[N+](=O)[O-]	-2	0	0	2	0	-1
CC(C)OCCCNC(=O)C1CC(=O)N(CCc2ccccc2)C1 (stereo unspecified)	·	12	·	·	·	3
COc1cc(/C=C/C(=O)c2ccc3c(c2)OCCO3)cc(OC)c1OC	·	190*	·	·	·	147
N/C(=N\OC(=O)c1ccc(=O)n(Cc2ccccc2)c1)c1ccccn1	-2	10	0	2	-7	4
CCOC(=O)C(C)(C)N(Cc1ccc(Cl)cc1)S(=O)(=O)c1ccc(Cl)c([N+](=O)[O-])c1	2	66*	0	-1	1	33
Cc1nnc(NC(=O)c2nc(S(=O)(=O)Cc3ccccc3C)ncc2Cl)s1	·	-83	·	·	·	-77*
SMILES	S1P4 antagonist	HSF1 activator	Hsp70 activator	S1P4 agonist	S1P3 antag	HSF1 inh
O=C1c2ccccc2C(=O)N1OS(=O)(=O)c1ccc(F)cc1	·	7	·	·	·	-4
c1ccc(Nc2nc(-c3ccccc3)ns2)cc1	·	59*	·	·	·	23
N#Cc1cc2c(=O)n3ccccc3nc2n(-c2ccc(Cl)cc2)c1=O	-15	-12	0	9	-8	4
CN(C(=O)c1ccco1)c1nc2c(s1)CCCC2	-11	62*	0	0	·	27
CCc1nnc(NC(=O)c2nc(S(=O)(=O)Cc3cccc(C)c3)ncc2Cl)s1	·	-74	·	·	·	-65*
COc1ccc([C@@H]2[C@@H]3C(=O)N(C(C)(C)C)C(=O)[C@@H]3[C@]3(Cc4ccc(Cl)cc4)C(=O)N(c4cccc(C)c4)C(=O)N23)cc1	·	18	·	·	·	1
CCNC(=S)N/N=C/c1cc(C)ccc1C	3	11	0	3	-4	7
COc1cc(NC(=O)c2ccc([N+](=O)[O-])o2)ccc1NC(=O)c1cccs1	17	127*	0	-1	-16	69
O=C(NCCSCc1ccco1)Nc1cccc(Cl)c1	-11	60*	0	1	2	21
COc1cccc(CNc2cnc3ccccc3c2)c1O	-10	73*	0	0	·	84

Compound activity as filed in PubChem BioAssay.
